What was measured:
Format in all cases: functional
[1] = target: Solute carrier family 2, facilitated glucose transporter member 1 (Homo sapiens) (UniProt P11166); test: ST_JUDE_LEISH: Cytotoxicity at 2uM final concentration against transgenic Leishmania Mexicana promastigotes LmGLUT1 that are glucose transport deficient and complemented with the human glucose transporter GLUT1. Activity is measured by DNA content using SYBR green in vitro
[2] = target: Hexose transporter 1 (Plasmodium falciparum) (UniProt O97467); test: ST_JUDE_LEISH: Cytotoxicity at 2uM final concentration against transgenic Leishmania Mexicana promastigotes LmPfHT that are glucose transport deficient and complemented with the Plasmodium falciparum hexose transporter. Activity is measured by DNA content using SYBR green in vitro
[3] = target: Glucose transporter (Leishmania mexicana) (UniProt O61059); test: ST_JUDE_LEISH: Cytotoxicity at 2uM final concentration against transgenic Leishmania Mexicana promastigotes LmGT2 that are glucose transport deficient and complemented with the L. Mexicana glucose transporter 2. Activity is measured by DNA content using SYBR green in vitro

Chain of Solute carrier family 2, facilitated glucose transporter member 1 (Homo sapiens) (P11166 whole entry): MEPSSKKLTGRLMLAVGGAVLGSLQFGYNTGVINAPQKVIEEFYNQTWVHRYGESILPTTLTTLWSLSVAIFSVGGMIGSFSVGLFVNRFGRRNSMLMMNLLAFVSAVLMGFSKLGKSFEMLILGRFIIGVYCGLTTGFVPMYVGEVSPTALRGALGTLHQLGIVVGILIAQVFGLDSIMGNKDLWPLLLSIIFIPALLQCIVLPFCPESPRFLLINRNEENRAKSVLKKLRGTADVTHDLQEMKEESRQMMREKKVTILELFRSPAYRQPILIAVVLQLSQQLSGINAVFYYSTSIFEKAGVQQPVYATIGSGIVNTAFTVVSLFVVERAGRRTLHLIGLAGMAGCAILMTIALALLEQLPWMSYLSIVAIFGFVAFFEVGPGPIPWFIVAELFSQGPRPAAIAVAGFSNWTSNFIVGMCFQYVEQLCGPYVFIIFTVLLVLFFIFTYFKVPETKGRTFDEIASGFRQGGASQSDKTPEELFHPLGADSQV

SMILES | inhibition [1] | inhibition [2] | inhibition [3]
O=[N+]([O-])c1ccc(Nc2nc(N/N=C/c3cc(Cl)cc(Cl)c3O)nc(Nc3ccccc3)n2)cc1 | 2.04% | 2.61% | 2.65%
CC(C)c1cc(N)c2cc(NC(=O)COCC(=O)Nc3ccc4nc(C(C)C)cc(N)c4c3)ccc2n1 | 5.18% | 5.67% | 5.02%
NC1(C(=O)O)Cc2ccc(Cl)cc2C1 (centres undefined) | 5.91% | 2.95% | 3.62%
CC1(C)NC(N)=NC(=N)N1OCc1nc(N)nc(Nc2ccccc2)n1 | 5.43% | 5.4% | 5.9%
COc1ccc(-c2cnc3ccc(NCCCO)nn23)cc1OC | -0.63% | 0.58% | 1.14%
O=S(=O)(NCCN1CCCC1)c1cccc(-c2ccc(CNCc3ccccc3)cc2)c1 | 5.11% | 2.05% | 2.83%
O=C(Nc1ccc2c(c1)CCN2C1CCN(Cc2cccc(C(F)(F)F)c2)C1)c1ccco1 (centres undefined) | -2.78% | 0.28% | -0.47%
CN1CCN(c2ccnc3ccc(NC(=O)Cc4cccc(Cl)c4Cl)cc23)CC1 | 1.15% | -1.14% | -0.31%
O=c1nc(NCCCNCc2cc3c(Cl)cc(Cl)cc3[nH]2)[nH]c2ccsc12 | 81.4% | 96.7% | 83.9%
FC(F)(F)c1cccc(CNCC2CCN(CC3CCCCC3)CC2)c1 | -0.93% | -0.13% | 0.34%
Nc1nc(N)c2c(ccc3c2ncn3Cc2ccccc2)n1 | 12.9% | 13.7% | 10.5%
CN1CCN(S(=O)(=O)c2ccc3nccc(Nc4ccc(Oc5ccccc5)cc4)c3c2)CC1 | -3.11% | -1.4% | -1.4%
CC(Nc1nncc(-c2cccc(F)c2)n1)c1ccc(F)cc1 (centres undefined) | 11.7% | 9.2% | 10.7%
COc1cc(NC(=O)/C=C/c2cc(F)cc(F)c2F)cc(OCCN2CCC3(CC2)OCCO3)c1 | 3.83% | 3.1% | 1.7%
CC(C)CNCc1ccc(-c2cccc(CNc3ccc4ncccc4c3)c2)cc1 | 4.79% | 3.71% | 2.69%
O=C(NCCCCN1CCN(CC=Cc2ccccc2)CC1)c1ccc(NC(=O)c2cc(Cl)cc(Cl)c2)cc1 | -0.99% | -0.05% | -0.79%
Cc1cccc2nc(-c3ccc(-c4cccc(CNCCCN5CCCC5=O)c4)cc3)[nH]c12 | 7.98% | 9.6% | 8.02%
Cn1c(-c2ccccc2)cc2c3c(=O)cc(C(F)(F)F)[nH]c3ccc21 | 13.8% | 13.1% | 14.1%
CC(C)(CNC(=O)[C@H]1CCCCN1)c1nc(-c2ccc(Cl)c(O)c2)c(-c2ccncc2)[nH]1 | 5.66% | 4.64% | 6.24%
COc1ccc(Nc2nc(NCc3ccc(-n4ccnc4)cc3)cc(-c3ccc(OC)cc3)n2)cc1 | 3.31% | 2.46% | 3.46%
CCC1(CC)N=C(N)N=C(N)C1c1ccc(Cl)c(Cl)c1 (centres undefined) | -0.44% | 0.07% | 0.44%
Fc1cccc(Nc2nc(NCc3ccc(Cl)c(Cl)c3)nc(Nc3cccc(F)c3)n2)c1 | 11.7% | 13.6% | 7.17%
Cc1cnc(C(=O)Nc2cccc(-c3cccc(-c4nc5cccc(C)c5[nH]4)c3)c2)cn1 | 4.11% | 2.89% | 0.5%
COc1cc2c(cc1O)[C@@H]1[C@H](O)[C@@H](O)C=C3CCN(C2)[C@H]31 | 4.04% | 3.79% | 1.58%
O=c1cc(NCCC(CNCc2ccoc2)NCc2cc(Br)cc(Br)c2)[nH]c2ccccc12 (centres undefined) | 6.77% | 6.66% | 9.4%

SMILES | inhibition [1] | inhibition [2] | inhibition [3]
Nc1ccc(-c2nc3cc(Cc4ccc5[nH]c(-c6ccc(N)cc6)nc5c4)ccc3[nH]2)cc1 | 0.06% | -2.2% | -2.11%
O=C(NC1CCN(Cc2cccc(C(F)(F)F)c2)CC1)c1ccc(-c2cccc(Cl)c2)s1 | 3.3% | 2.49% | 5.19%
FC(F)(F)c1cccc(Nc2nc3ccccc3nc2Nc2cccc(C(F)(F)F)c2)c1 | -0.24% | 0.5% | 0.85%
CO/C(=C\C=C\c1cc2cc(Cl)c(Cl)cc2[nH]1)C(=O)NCCN1CCCCC1 | 0.85% | 1.14% | 0.35%
CC(=O)Nc1ccc(C(=O)NC2CCN(c3ccnc4cc(Cl)ccc34)CC2)cc1 | 0.22% | 1.09% | 1.09%
O=C(O)c1ccc(-c2c[nH]c3ncc(-c4ccc(Cl)cc4)cc23)cc1 | 0.12% | -0.34% | -0.05%
Oc1ccc2[nH]c(-c3cccc(F)c3)nc2c1CN1CCC(N2CCCC2)CC1 | 3.47% | 3.65% | 4.9%
COc1cc2nc(Nc3ccc4c(c3)OCCO4)nc(N)c2cc1OC | -0.32% | -0.78% | 1.75%
CN(C)CCCNC(=O)c1ccccc1Sc1ccccc1C#N | 0.79% | 1.43% | 1.54%
c1cc(CN2CCN(c3ccncc3)CC2)cc(-c2ccc(-c3nc4ccccc4[nH]3)s2)c1 | 3.45% | 2.53% | 2.03%
Cc1cnccc1/C=C/c1cccc(OCCCN2CCc3ccc(S(C)(=O)=O)cc3CC2)c1 | 2.21% | 2.58% | 2.19%
Cc1cccc2c(CON3C(N)=NC(N)=NC3(C)C)cccc12 | 0.73% | 1.67% | 1.51%
CCOC(=O)c1ccc(N=C2SC(=Cc3cc(Br)ccc3O)C(=O)N2C)cc1 | 3.33% | 1.81% | 3.81%
CCOc1cc(C)ccc1N1CCN(CCCCNC(=O)c2ccc(NC(=O)c3ccc(Cl)cc3)cc2)CC1 | 0.02% | -2.19% | -0.2%
COc1cccc2cc(C(=O)N[C@@H](CC(C)C)C(=O)N[C@H](C=NN3CCOC3=O)CC(C)C)oc12 | 2.15% | 4.14% | 1.9%
CN(CCN)Cc1cccc(-c2cccc(-c3nc4cc(F)ccc4[nH]3)c2)c1 | 1.11% | 1.79% | -1.76%
CC(C)(CN)c1nc(-c2ccc(Cl)c(O)c2)c(-c2ccnc(N)n2)[nH]1 | -0.87% | -0.81% | -1.58%
Cc1ccn2c(C(=O)N3CCN(c4cccc5c4nc(-c4ccoc4)n5Cc4ccccn4)CC3)c(C)nc2c1 | 2.33% | 1.01% | -0.49%
O=C(N[C@H]1CCN(Cc2ccc(OCCCN3CCCCC3)cc2)C1)c1ccc(Cl)c(Cl)c1 | 2.14% | 3.98% | 3.42%
COc1cc2c(cc1C(F)(F)F)N(C(=O)Nc1cc(Br)cc(-c3cccnc3)c1)CC2 | 8.34% | 6.53% | 6.18%
O=C(Nc1ccc(Br)cc1)c1cc(Br)ccc1NS(=O)(=O)c1ccc(C(F)(F)F)cc1 | 0.82% | 0.98% | 0.46%
Cc1cc(N/N=C/c2cccc([N+](=O)[O-])c2)c2cc(F)ccc2n1 | 2.55% | 1.82% | 0.14%
c1cc(-c2cc3ccc(C4=NCCN4)cc3[nH]2)ccc1C1=NCCN1 | 1.68% | 2.57% | 0.39%
N=C(NCCc1ccc(Cl)c(Cl)c1)c1ccc2ccccc2c1 | 3.61% | -1.48% | -2.5%
CCC(C)NC(=O)Cn1c2ncccc2c(=O)n1-c1ccc(C)cc1 (centres undefined) | 5.25% | 4.88% | 0.04%

SMILES | inhibition [1] | inhibition [2] | inhibition [3]
Cc1ccc(C)c(NC(=O)NCCNc2ccnc(Nc3ccc(F)cc3)n2)c1 | 17% | 13.1% | 6.47%
Cc1cc(C(=O)NC2CCN(Cc3ccccc3)CC2)ccc1-c1nc2cc(Cl)c(Cl)cc2[nH]1 | 3.63% | -0.19% | 3.05%
COc1cccc(CCNc2nc(NCc3ccccc3)c3cc(OC)c(OC)cc3n2)c1 | 7.51% | 5.93% | 1.86%
Fc1ccc2cc(C=Cc3ccncc3)[nH]c2c1 | 2.24% | 4.09% | 0.56%
CCOc1cc2ncnc(Nc3ccc(OCc4ccccc4Br)c(OC)c3)c2cc1OCC | 5.55% | 5.15% | 2.49%
CCC(CC)C(CC(=O)NC(C)(C)CCc1ccccc1OC)Nc1ccc(C#N)c2ccccc12 (centres undefined) | 4.46% | 3.53% | 3.55%
Cc1cccc2nc(-c3cccc(-c4ccc(NC(=O)c5ccoc5)cc4)c3)[nH]c12 | -0.27% | 2.14% | -1.09%
O=C(N1CCN(c2ccnc3cc4c(cc23)N(Cc2ccccc2)CC4)CC1)C(F)(F)F | 2.23% | 3.24% | 4.39%
C#CCCOc1ccc2ccccc2c1CNCCCCCCNCc1c(OCCC#C)ccc2ccccc12 | -1.76% | 3.36% | -0.13%
COc1cccc(NC(=O)[C@H](C(C)C)n2c(=O)[nH]c3ccccc3c2=O)c1 | 1.34% | 0.97% | 5.04%
O=C(Nc1cc(Cl)cc(Cl)c1)N[C@H]1CCN(CCCCCNC(=O)C2CC2c2ccc(Cl)c(Cl)c2)C1 (some centres undefined) | 0.25% | -1.16% | 2.06%
COc1ccc2nccc([C@@H](O)CN3CCC(NCc4cc5c(Cl)cccc5[nH]4)CC3)c2c1 | 10.6% | 14.7% | 2.34%
CC(C(=O)N1CCCC1)N1CCN(C(c2ccccc2)c2ccccc2)CC1 (centres undefined) | 2% | 2.36% | 2.74%
CN1CCCN(Cc2ccc(-c3ccc(NC(=O)c4ccc(Cl)cc4)cc3)cc2)CC1 | 63.1% | 50% | 50.7%
N#Cc1cccc(NC(=O)Nc2ccc(-c3cccc(-c4nc5cc(F)ccc5[nH]4)c3)cc2)c1 | 3.67% | 1.58% | 4.18%
N#Cc1cccc(NC(=O)Nc2ccc3c(c2)CN(Cc2c[nH]c4ncccc24)C3)c1 | 6.66% | 7.47% | 3.37%
O=C(Nc1ccc(C(F)(F)F)cc1)c1cccc(S(=O)(=O)NCC2CCCN(CC3CCCCC3)C2)c1 (centres undefined) | 5.71% | 2.62% | 0.02%
CCc1c[nH]c2c(N3CCCS3(=O)=O)cc(C(=O)N[C@@H](Cc3ccccc3)[C@H](O)CNC(C)(C)c3cccc(C(F)(F)F)c3)cc12 | -0.71% | 0.86% | 0.6%
CCN(CC)CCNc1ccnc2c3ccccc3n(C)c12 | -1.54% | 0.22% | -0.19%
COC(=O)c1sc(-c2ccc(Cl)cc2)cc1N(CCCN1CCC(N2CCCCC2)CC1)S(=O)(=O)c1ccc(C)cc1 | 23.5% | 11.2% | 9.1%
CC1(C)N=C(N)N=C(N)N1c1ccc(Br)cc1 | 0.61% | 1.29% | 3.63%
CC(C)NCc1cccc(-c2ccc(NS(=O)(=O)c3cccc4cccnc34)cc2)c1 | 13.8% | 8.78% | -2.82%
CCN(CC)C(=S)N/N=C1/C(=O)Nc2c(C)cccc21 | 6.57% | 4.85% | 1.52%

Source: ChEMBL document CHEMBL3433997, “St. Jude Leishmania screening dataset” (2016)
